Assay results published in PubChem BioAssay (NCI).
The panel holds about 83,000 compounds, 20% with a hit somewhere; the sample as a whole holds those more often.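 Growth was measured after 48 h exposure to one concentration of compound in 96-well plates. Values under 10 count as active.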 The source made the active and inactive calls.

Assays:
Test in all cases: NCI-60 one-dose screen, 48 h (100 = growth as untreated, 0 = no growth, -100 = all killed)
Conditions in all cases: 10 µM unless noted
HCT-15 colon = system: HCT-15 colon
HT29 colon = system: HT29 colon
SNB-75 CNS = system: SNB-75 CNS
SNB-19 CNS = system: SNB-19 CNS
U251 CNS = system: U251 CNS
PC-3 prostate = system: PC-3 prostate
SK-MEL-5 melanoma = system: SK-MEL-5 melanoma
UACC-62 melanoma = system: UACC-62 melanoma
LOX IMVI melanoma = system: LOX IMVI melanoma
SK-MEL-28 melanoma = system: SK-MEL-28 melanoma
SK-MEL-2 melanoma = system: SK-MEL-2 melanoma
EKVX NSCLC = system: EKVX NSCLC
SN12C renal = system: SN12C renal
UO-31 renal = system: UO-31 renal
TK-10 renal = system: TK-10 renal
ACHN renal = system: ACHN renal
CAKI-1 renal = system: CAKI-1 renal
A498 renal = system: A498 renal
CCRF-CEM leukemia = system: CCRF-CEM leukemia
MOLT-4 leukemia = system: MOLT-4 leukemia

Measured: growth

O=C(N=c1oc2ccccc2cc1-c1cc2ccccc2[nH]1)Nc1ccc(Cl)cc1
inactive: HCT-15 colon 107% | HT29 colon 99.8% | SNB-75 CNS 78.3% | SNB-19 CNS 97.3% | U251 CNS 104% | PC-3 prostate 86.8% | SK-MEL-5 melanoma 99.6% | UACC-62 melanoma 83% | LOX IMVI melanoma 94.2% | SK-MEL-28 melanoma 100% | SK-MEL-2 melanoma 113% | EKVX NSCLC 88.1% | SN12C renal 92.6% | UO-31 renal 61.2% | TK-10 renal 151% | ACHN renal 91.3% | CAKI-1 renal 72.2% | A498 renal 121% | CCRF-CEM leukemia 109% | MOLT-4 leukemia 95.8%

CCCCCCCCCCCCCCCCCC1OCC(COC(=O)O[C@]2(CC)C(=O)OCc3c2cc2n(c3=O)Cc3cc4ccccc4nc3-2)O1 (stereo partly drawn)
inactive: HCT-15 colon 83.5% | HT29 colon 79.6% | SNB-75 CNS 79.6% | SNB-19 CNS 57.6% | U251 CNS 56.5% | PC-3 prostate 77.8% | SK-MEL-5 melanoma 84.6% | UACC-62 melanoma 31.6% | LOX IMVI melanoma 59.7% | SK-MEL-28 melanoma 111% | SK-MEL-2 melanoma 116% | EKVX NSCLC 92.4% | SN12C renal 49% | UO-31 renal 73.1% | TK-10 renal 95.5% | ACHN renal 62.9% | CAKI-1 renal 65.7% | A498 renal 88.6% | CCRF-CEM leukemia 29.2% | MOLT-4 leukemia 43.3%

COc1ccc2c(c1OC)C(=O)O[C@H]2[C@H]1c2c(cc3c(c2OC)OCO3)CCN1C
inactive: HCT-15 colon 95.6% | HT29 colon 104% | SNB-75 CNS 88.5% | SNB-19 CNS 103% | U251 CNS 97.2% | PC-3 prostate 90.1% | SK-MEL-5 melanoma 96.2% | UACC-62 melanoma 109% | LOX IMVI melanoma 90.2% | SK-MEL-28 melanoma 100% | SK-MEL-2 melanoma 106% | EKVX NSCLC 95.4% | SN12C renal 100% | UO-31 renal 85.9% | TK-10 renal 122% | ACHN renal 95.8% | CAKI-1 renal 80.3% | A498 renal 93.1% | CCRF-CEM leukemia 101%

Cc1ccc(NC2=C(Cl)C(=O)c3nc(C)ccc3C2=O)cc1
active: HCT-15 colon -77.1% | SNB-75 CNS -41.9% | SK-MEL-5 melanoma -90.8% | UACC-62 melanoma -70.4% | LOX IMVI melanoma -78.2% | SK-MEL-28 melanoma -79% | SK-MEL-2 melanoma -23.8% | SN12C renal -70.4% | UO-31 renal -80.6% | ACHN renal -98.1% | CAKI-1 renal -72% | CCRF-CEM leukemia 0.58% | MOLT-4 leukemia -13.5%
inactive: HT29 colon 82.4% | SNB-19 CNS 47.3% | U251 CNS 41.3% | PC-3 prostate 29.9% | EKVX NSCLC 58.6% | TK-10 renal 130% | A498 renal 91%

C#C[C@]1(O)CC[C@H]2[C@@H]3CC=C4c5sc(Nc6cc(F)ccc6F)nc5CC[C@]4(C)[C@H]3CC[C@@]21C
active: HCT-15 colon -28.4% | HT29 colon 8.03% | SNB-75 CNS -28.6% | SNB-19 CNS 6.38% | U251 CNS -15.2% | PC-3 prostate -8.02% | UACC-62 melanoma -36.2% | LOX IMVI melanoma -77.7% | SK-MEL-28 melanoma -44.9% | SK-MEL-2 melanoma -6.68% | SN12C renal -43.1% | UO-31 renal -98.3% | ACHN renal -68.2% | CAKI-1 renal -31.5% | A498 renal -13.4% | CCRF-CEM leukemia 4.58% | MOLT-4 leukemia 6.12%
inactive: SK-MEL-5 melanoma 13.2% | EKVX NSCLC 23.9% | TK-10 renal 18.5%

Cc1cc(-c2cc(C)c(N)cc2C)c(C)cc1N
inactive: HCT-15 colon 73% | HT29 colon 99% | SNB-75 CNS 101% | SNB-19 CNS 85.2% | U251 CNS 71.8% | PC-3 prostate 80.5% | SK-MEL-5 melanoma 81.6% | UACC-62 melanoma 75.8% | LOX IMVI melanoma 75.6% | SK-MEL-28 melanoma 89.3% | SK-MEL-2 melanoma 90.5% | EKVX NSCLC 115% | SN12C renal 89.9% | UO-31 renal 78.7% | TK-10 renal 101% | ACHN renal 92.8% | CAKI-1 renal 87.3% | A498 renal 105% | CCRF-CEM leukemia 89.8%

CC([C@H]1CCC2C3CCC4C[C@@H](NC=O)CC[C@]4(C)C3CC[C@@]21C)N(C)C (stereo partly drawn)
inactive: SNB-19 CNS 44.6% | EKVX NSCLC 29% | SN12C renal 19.9% | TK-10 renal 49.1% | A498 renal 29.1%
active: HCT-15 colon -59.7% | HT29 colon -49.4% | SNB-75 CNS -1.26% | U251 CNS 4.82% | PC-3 prostate 5.08% | SK-MEL-5 melanoma -96.7% | UACC-62 melanoma -51.3% | LOX IMVI melanoma -58.7% | SK-MEL-28 melanoma -94.2% | SK-MEL-2 melanoma -7.03% | UO-31 renal 0.264% | ACHN renal 6.15% | CAKI-1 renal -10.1% | CCRF-CEM leukemia -21.6% | MOLT-4 leukemia -49.9%

CCN(CC)S(=O)(=O)c1ccc(NC(=O)CSc2nnc(C)n2-c2ccccc2)cc1
inactive: HCT-15 colon 113% | HT29 colon 111% | SNB-75 CNS 98.5% | SNB-19 CNS 102% | U251 CNS 104% | PC-3 prostate 95.2% | SK-MEL-5 melanoma 105% | UACC-62 melanoma 92.8% | LOX IMVI melanoma 102% | SK-MEL-28 melanoma 108% | SK-MEL-2 melanoma 92.5% | EKVX NSCLC 107% | SN12C renal 98.1% | UO-31 renal 80.8% | TK-10 renal 126% | ACHN renal 98.7% | CAKI-1 renal 106% | A498 renal 107% | CCRF-CEM leukemia 97.9% | MOLT-4 leukemia 96.2%

Cc1c(C(=O)N[C@@H](Cc2ccccc2)C(=O)C(=O)NCc2ccc(F)cc2)[nH]c2ccccc2c1=O
inactive: HCT-15 colon 96.2% | HT29 colon 101% | SNB-75 CNS 88.5% | SNB-19 CNS 96.9% | U251 CNS 101% | PC-3 prostate 86.5% | SK-MEL-5 melanoma 98.7% | UACC-62 melanoma 91.7% | LOX IMVI melanoma 99.9% | SK-MEL-28 melanoma 100% | SK-MEL-2 melanoma 108% | EKVX NSCLC 85.3% | SN12C renal 78.9% | UO-31 renal 106% | TK-10 renal 107% | ACHN renal 97.8% | CAKI-1 renal 96.9% | A498 renal 75.8% | CCRF-CEM leukemia 103% | MOLT-4 leukemia 87.5%

Cc1cc2nc3cc(C)c(N)cc3[n+](-c3ccccc3)c2cc1N
inactive: HCT-15 colon 111% | HT29 colon 85.3% | SNB-75 CNS 52.1% | SNB-19 CNS 23.3% | U251 CNS 19.4% | PC-3 prostate 42.5% | SK-MEL-5 melanoma 20.7% | UACC-62 melanoma 53.1% | LOX IMVI melanoma 67% | SK-MEL-28 melanoma 80.7% | SK-MEL-2 melanoma 82.8% | EKVX NSCLC 47.3% | SN12C renal 13.9% | UO-31 renal 84.2% | TK-10 renal 93.8% | ACHN renal 89.1% | CAKI-1 renal 97.5% | A498 renal 85.7% | CCRF-CEM leukemia 58.3% | MOLT-4 leukemia 52.8%

Cc1cccc(OCC(O)CN2CCN(c3ccc(Cl)cc3)CC2)c1 (stereo not drawn)
inactive: HCT-15 colon 117% | HT29 colon 104% | SNB-75 CNS 95.1% | SNB-19 CNS 99.8% | U251 CNS 104% | PC-3 prostate 86.5% | SK-MEL-5 melanoma 100% | UACC-62 melanoma 94.2% | LOX IMVI melanoma 96.8% | SK-MEL-28 melanoma 100% | SK-MEL-2 melanoma 110% | EKVX NSCLC 115% | SN12C renal 100% | UO-31 renal 82.4% | TK-10 renal 106% | ACHN renal 108% | CAKI-1 renal 93.1% | A498 renal 100% | CCRF-CEM leukemia 89% | MOLT-4 leukemia 97.1%

Cc1cccc2c3c(sc12)C(c1ccc(Cl)cc1)C(C#N)=C(/N=C/c1ccc(Cl)cc1)O3 (stereo not drawn)
active: HCT-15 colon 8.99% | HT29 colon 6.06% | SNB-75 CNS -3.88% | CAKI-1 renal 5.67% | A498 renal -4.07% | CCRF-CEM leukemia 5.88%
inactive: SNB-19 CNS 23.7% | U251 CNS 24.4% | PC-3 prostate 11% | SK-MEL-5 melanoma 26.4% | UACC-62 melanoma 13.1% | LOX IMVI melanoma 20.9% | SK-MEL-28 melanoma 58.1% | SK-MEL-2 melanoma 43% | EKVX NSCLC 46.5% | SN12C renal 27.3% | UO-31 renal 37.9% | TK-10 renal 74.8% | ACHN renal 25.9% | MOLT-4 leukemia 14.2%

O=C(O)CCC(=O)Nc1nnc(-c2ccccc2)s1
inactive: HCT-15 colon 93.7% | HT29 colon 106% | SNB-75 CNS 87.8% | SNB-19 CNS 105% | U251 CNS 105% | PC-3 prostate 94.8% | SK-MEL-5 melanoma 103% | UACC-62 melanoma 97.8% | LOX IMVI melanoma 99.5% | SK-MEL-28 melanoma 107% | SK-MEL-2 melanoma 106% | EKVX NSCLC 95.3% | SN12C renal 104% | UO-31 renal 106% | TK-10 renal 111% | ACHN renal 109% | CAKI-1 renal 97.8% | A498 renal 98.9% | CCRF-CEM leukemia 106% | MOLT-4 leukemia 111%

O=C(Oc1cccc2ccccc12)Oc1cccc2ccccc12
inactive: HCT-15 colon 106% | HT29 colon 118% | SNB-75 CNS 94.6% | SNB-19 CNS 103% | U251 CNS 103% | PC-3 prostate 71.6% | SK-MEL-5 melanoma 106% | UACC-62 melanoma 103% | LOX IMVI melanoma 99.2% | SK-MEL-28 melanoma 118% | SK-MEL-2 melanoma 104% | EKVX NSCLC 88.3% | SN12C renal 97.2% | UO-31 renal 55% | TK-10 renal 139% | ACHN renal 98% | CAKI-1 renal 86.8% | A498 renal 107% | CCRF-CEM leukemia 88.7% | MOLT-4 leukemia 93.2%

CCc1nnc(NC(=O)c2nnn(-c3ccccc3)c2-c2ccco2)s1
inactive: HCT-15 colon 51.5% | HT29 colon 109% | SNB-75 CNS 89.6% | SNB-19 CNS 93.9% | U251 CNS 84% | PC-3 prostate 64.7% | SK-MEL-5 melanoma 83.2% | UACC-62 melanoma 86.5% | LOX IMVI melanoma 89% | SK-MEL-28 melanoma 95.1% | SK-MEL-2 melanoma 108% | EKVX NSCLC 84.7% | SN12C renal 96.4% | UO-31 renal 87.4% | TK-10 renal 115% | ACHN renal 94.5% | CAKI-1 renal 92.1% | A498 renal 42.7% | CCRF-CEM leukemia 77.8% | MOLT-4 leukemia 93.7%

Oc1ccc(Cl)cc1Cc1cc(Cl)cc(Cl)c1O
active: PC-3 prostate -0.0941% | SK-MEL-5 melanoma 5.53% | UACC-62 melanoma -9.82%
inactive: HCT-15 colon 41.2% | HT29 colon 107% | SNB-75 CNS 60.5% | SNB-19 CNS 34.8% | U251 CNS 13% | LOX IMVI melanoma 20.2% | SK-MEL-28 melanoma 31.2% | SK-MEL-2 melanoma 37.4% | EKVX NSCLC 35.6% | SN12C renal 20.4% | UO-31 renal 44.8% | TK-10 renal 79.5% | ACHN renal 27.9% | CAKI-1 renal 49.6% | A498 renal 85.9% | CCRF-CEM leukemia 19.5% | MOLT-4 leukemia 19.2%
